Measurements as given in PubChem BioAssay (Tox21).
Records with an inconclusive call do not appear. Entries that show only a call come without a potency. Active and inactive are the calls of the source. Calls come from the whole dose curve.

Experiment: p53 small molecule agonists, cell-based qHTS assay with human liver microsomes: qHTS cell viability counter screen (AID 1963579); note: nearly all actives have a fitted effect of over 45% in size
Details: p53RE-bla HCT-116 viability, ATP luminescence, 16 h, HLM; series mostly up to 66 µM
Text: National Center for Advancing Translational Sciences [NCATS]
Division of Preclinical Innovation [DPI]
U.S. Environmental Protection Agency [EPA]
National Institutes of Environmental Health Sciences [NIEHS]
National Toxicology Program [NTP]
U.S. Food and Drug Administration [FDA]
p53, a tumor suppressor protein, is activated following cellular insult, including DNA damage and other cellular stresses. The activation of p53 regulates cell fate by inducing DNA repair, cell cycle arrest, apoptosis, or cellular senescence. The activation of p53, therefore, is a good indicator of DNA damage and other cellular stresses. […] The activation of the reporter gene under culture conditions can be detected by fluorescence intensity. This cell line was used to screen the Tox21 10K compound library in the condition of presence of human liver microsomes and to identify agonists that activate the p53 signaling pathway after in vitro metabolic activation (Ooka et al., Archive of Toxicology 96:1975-1987, 2022).
Tox21 Assay Protocol Summary:
The p53RE-bla cells were dispensed at 4,000cells/3ul/well in 1536-well black-clear bottom plates. After the assay plates were incubated at 37 C, 5% CO2 incubator for 5 hours, 23 nL of compounds dissolved in DMSO, positive controls or DMSO only was transferred to the assay plate. Following compound addition, 3 uL of human liver microsomes (XenoTech, Kansas City, KS) at final concentration of 0.5 mg/mL and 1uL of B-Nicotinamide adenine dinucleotide 2'-phosphate (NADPH) at final concentration of 0.5 mg/mL were transferred to the assay plate. The plates were incubated at 37 C for 16 hours. 1 uL of LiveBLAzer detection mixture was added to each well and the plates were incubated at room temperature in the dark for 2 h. Fluorescence intensity at 460 and 530 nm emission and 405 nm excitation were measured by an Envision plate reader. For cell viability readout that measures cytotoxicity, 4 ul/well of CellTiter-Glo reagent was added into the assay plates using a Flying Reagent Dispenser. After 30 min incubation at room temperature, the luminescence intensity in the plates was measured using a ViewLux plate reader.
Potency is the fitted concentration of half-maximal effect.

Structure (SMILES) | Potency | activity change, negative = cytotoxicity
Cc1cccc(C)c1NC(=O)C(C)N (stereo not given) | inactive | –
CN(C)C(=O)NC1(c2ccccc2)CCN(CC[C@@]2(c3ccc(F)c(F)c3)CN(C(=O)c3ccccc3)CCO2)CC1 | inactive | –
NCCCCCCNCCCCCCN | inactive | –
Cc1c(F)c(N2CCNC(C)C2)cc2c1c(=O)c(C(=O)O)cn2C1CC1 (stereo not given) | inactive | –
CCCOC(=O)c1c(Cl)c(Cl)c(Cl)c(Cl)c1C(=O)OCCC | inactive | –
CC/C=C\CC/C=C/CO | inactive | –
C[C@H]1COc2c(C3(N)CC3)c(F)cc3c(=O)c(C(=O)O)cn1c23 | inactive | –
CC(=O)NC1(c2cccc(F)c2)CCN(CC[C@@]2(c3ccc(Cl)c(Cl)c3)CN(c3ccccc3)C(=O)CO2)CC1 | inactive | –
CC(C)NCC(O)c1cc(O)cc(O)c1 (stereo not given) | inactive | –
Oc1ccc2c(c1)Cc1ccccc1-2 | inactive | –
CCCCCCCC/C=C\CCCCCCCC(=O)OC(CO)CO | inactive | –
CC(=O)Nc1ccc(OCCOCCOc2ccc(NC(C)=O)cc2)cc1 | inactive | –
CCC(C)[O-].CCC(C)[O-].CCOC(=O)/C=C(/C)[O-].[Al+3] | inactive | –
O=c1cc(O)c(Cl)c[nH]1 | inactive | –
Cc1onc(-c2c(Cl)cccc2Cl)c1C(=O)Cl | inactive | –
Nc1nc2ccccc2n1Cc1ccc(F)cc1 | inactive | –
O=CNc1ccccc1 | inactive | –
NC(CCC(=O)O)C(=O)O (stereo not given) | inactive | –
CCc1c(C(=O)NN2CCCCC2)nn(-c2ccc(Cl)cc2Cl)c1-c1ccc(Br)cc1 | 40.8 µM (active) | –
CN(C)CCCN1c2ccccc2Sc2ccc(Cl)cc21 | inactive | –

Structure (SMILES) | Potency | activity change, negative = cytotoxicity
Cc1ccc(N)cc1O | 40.8 µM (active) | –
COc1cc(C(C)(C)C)c(O)c(C(C)(C)C)c1 | inactive | –
O=S1(=O)CCCC1 | inactive | –
CNCC[C@@H](Oc1ccccc1C)c1ccccc1 | inactive | –
CC(=O)[C@H]1[C@H](C#N)C[C@H]2[C@@H]3CC=C4C[C@@H](O)CC[C@]4(C)[C@H]3CC[C@@]21C | inactive | –
CCCCCCOc1ccccc1C(N)=O | inactive | –
CCCCCCC(=O)c1ccccc1 | inactive | –
COc1ccc(S(=O)(=O)N2C(=O)[C@@](c3ccccc3OC)(N3C[C@H](O)C[C@H]3C(=O)N(C)C)c3cc(Cl)ccc32)c(OC)c1 | inactive | –
C=C1c2cccc(O)c2C(O)=C2C(=O)[C@]3(O)C(O)=C(C(N)=O)C(=O)[C@@H](N(C)C)[C@@H]3[C@@H](O)[C@H]12 | inactive | –
CN(C)C(=O)NC1(c2ccccc2)CCN(CCC[C@]2(c3ccc(Cl)c(Cl)c3)CCCN(C(=O)c3ccccc3)C2)CC1 | – | -5.88% [at 13.5 µM] (inactive)
CCc1cccc(N(C)C(N)=Nc2cccc3ccccc23)c1 | inactive | –
Fc1ccc(C(c2ccc(F)cc2)N2CCNCC2)cc1 | inactive | –
NCCCOCCOCCOCCCN | inactive | –
COc1cc(Nc2c(C#N)cnc3cc(OCCCN4CCN(C)CC4)c(OC)cc23)c(Cl)cc1Cl | inactive | –
CC(C)(C)c1ccc(OC2CCCCC2O)cc1 (stereo not given) | inactive | –
O=C(N/N=C/c1ccccc1O)c1ccncc1 | 7.93 µM (active) | –
C=CC(=C)CCCC(C)(C)OC(C)=O | inactive | –
O=C1c2ccccc2C(=O)c2c(Cl)cccc21 | inactive | –
Cc1c[nH]c(=O)[nH]c1=O | inactive | –
CCCCN(CCCC)c1ccc(C(=O)c2ccccc2C(=O)O)c(O)c1 | 16.4 µM (active) | –
